# High-throughput results from PubChem BioAssay.
# This is a sample that favours compounds with a hit; in the whole collection about 7.3% have one here.
# NPC1 prom act: qHTS Assay for NPC1 Promoter Activators | Huh7 NPC1 promoter luciferase reporter, 24 h | Potency, µM (top dose mostly 9.22 µM), usual class: activators | 320,000 compounds, 2.4% hits | AID 485313, 2010; also: nearly all actives have a fitted effect of over 60% in size
#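 Luminescence read-out of NPC1 promoter-driven luciferase in stably transfected Huh7 cells; compounds delivered in DMSO and left 24 h at 37C, 5% CO2, qHTS titration format.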
# Luc counter: Counterscreen for Luciferase (Kinase-Glo TM) Inhibition. Luciferin 4-monooxygenase (Photuris pensylvanica), Q27757. Kinase-Glo luciferase, ATP luminescence, 8 min. Potency, µM (top dose mostly 38.3 µM), usual class: inhibitors. 200,000 compounds, 0.28% hits. AID 1379, 2008; also: nearly all actives have a fitted effect of over 60% in size
#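 Light output from Kinase-Glo luciferase with luciferin and 10 uM ATP in 50 mM imidazole pH 7.2, KCl, MgCl2, Tween 20, BSA; compound pin-delivered, 8-min ambient incubation, then luminescence read.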
# SMN2 splice enh: qHTS Assay for Enhancers of SMN2 Splice Variant Expression; 210,000 compounds, 2.8% hits; HEK293 SMN2-luciferase splicing reporter, luminescence, 30-36 h; Potency, µM (top dose mostly 46.1 µM), actives largely listed as activators; also: nearly all actives have a fitted effect of over 55% in size
#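 HEK293 cells carry an SMN2 […]–luciferase reporter in which exon 7 inclusion puts luciferase in frame. Cells were plated 10-12 h before compound addition, then incubated 30-36 h at 37C. ONE-Glo luminescence was read; sodium butyrate at 4.5 mM final served as control.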
# Rab9 promoter act: qHTS Assay for Rab9 Promoter Activators; 320,000 compounds, 2.8% hits; Potency, µM (doses to about 9.22 µM), hits mostly activators; Huh7 Rab9 promoter-luciferase reporter, luminescence, 24 h; also: nearly all actives have a fitted effect of over 60% in size
#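 Luminescence from Amplite-detected luciferase (10 minutes, ambient) reports Rab9 promoter activation. Before that, stable Rab9-luciferase Huh7 cells (1500/well, reduced-serum OP-MEM I plus 10% FBS) were exposed to compound for 24 hours at 37C.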
# FLuc modulator: qHTS profiling assay for firefly luciferase inhibitor/activator using purifed enzyme and Km concentrations of substrates (counterscreen for miR-21 project). Luciferin 4-monooxygenase (Photinus pyralis), P08659. purified FLuc, Km substrates, luminescence inhibition. Potency, µM (series often up to 57.5 µM), usual class: inhibitors. 360,000 compounds, 6.9% hits. AID 588342, 2011; also: nearly all actives have a fitted effect of over 55% in size
# Target sequence (P08659 whole entry, looked up): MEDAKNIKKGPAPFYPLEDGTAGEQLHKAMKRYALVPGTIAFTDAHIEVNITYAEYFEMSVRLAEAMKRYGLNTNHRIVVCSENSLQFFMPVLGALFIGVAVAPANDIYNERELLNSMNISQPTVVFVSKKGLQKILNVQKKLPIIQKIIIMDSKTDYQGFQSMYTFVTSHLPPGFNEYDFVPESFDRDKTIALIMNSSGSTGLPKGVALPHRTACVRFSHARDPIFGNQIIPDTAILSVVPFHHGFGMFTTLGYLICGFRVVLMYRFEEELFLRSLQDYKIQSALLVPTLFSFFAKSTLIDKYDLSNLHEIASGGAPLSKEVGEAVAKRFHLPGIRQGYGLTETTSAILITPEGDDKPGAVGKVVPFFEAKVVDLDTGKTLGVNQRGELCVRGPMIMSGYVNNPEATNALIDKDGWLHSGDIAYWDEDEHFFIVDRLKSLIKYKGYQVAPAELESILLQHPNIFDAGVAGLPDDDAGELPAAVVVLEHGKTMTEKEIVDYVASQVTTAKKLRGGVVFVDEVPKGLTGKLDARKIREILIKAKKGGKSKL
#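 Biochemical qHTS of compounds, final roughly 60 µM downward over six points, against 10 nM purified firefly luciferase using Km concentrations of substrates (10 uM D-luciferin, 10 uM ATP) in Tris acetate pH 7.5 buffer; luminescence output.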
# A number is an active result; n = inactive; u = inconclusive; x = no result shown. Calls follow the shape of the dose curve; as a rule, active = well fitted curve in the direction sought with a large enough effect; inconclusive = small, poorly fitted or top-dose-only effect, or another doubt; inactive = no such curve, though single readings can be large; an effect the other way counts as inactive or inconclusive.
SMILES,NPC1 prom act,Luc counter,SMN2 splice enh,Rab9 promoter act,FLuc modulator
Cc1ccc(N/C=C(/C#N)c2ccsc2)cc1,x,n,u,x,17µM
Nc1cc(-c2ccc(Br)cc2)nn1Cc1ccccc1,n,n,x,n,16.9µM
CC(=O)c1ccc(NS(=O)(=O)c2ccc(Br)s2)cc1,x,x,n,x,u
O=C(N1CCOCC1)N1CCN(c2nc(-c3ccccc3)cs2)CC1,n,n,n,u,21µM
COc1cccc(-n2c(SCC(N)=O)nc3c(oc4ccccc43)c2=O)c1,x,x,n,x,n
COC(=O)c1ccc(NC(=O)Nc2ccc(F)cc2)cc1,u,n,n,u,11µM
COc1ccc(NC(=O)COC(=O)COc2cccc3c2OC(C)(C)C3)cc1,n,x,x,n,n
Cc1ccc(Cl)cc1NC(=O)c1sc2nc(-c3ccccc3)cn2c1C,x,x,x,x,n
O=C(Nc1ccccc1)Nc1nccs1,n,n,u,n,23.9µM
COc1ccc(C(=O)Nc2nc3ccccc3s2)cc1,0.63µM,x,x,0.28µM,0.24µM
Cc1cccc(NC(=O)c2c(NC(=O)C(F)(F)F)sc3c2CCCCC3)c1,x,x,n,x,13µM
COc1ccc(Nc2oc(/C=C/c3cccc(OC)c3)nc2C#N)cc1,x,x,n,x,n
Cc1cc(NC(=O)c2cc3ccccc3o2)cc(C)c1OCC(=O)N1CCOCC1,n,n,n,n,12µM
COc1cc2cc(/C=C/C(=O)c3ccco3)c(Cl)nc2cc1OC,n,n,u,n,n
CCOc1ccc(-c2cc(CCCC(=O)NCc3ccco3)no2)cc1,n,n,n,n,3.38µM
Nc1c(C(=O)Nc2ccc3c(c2)OCCO3)nnn1CCc1ccccc1,n,n,u,n,15µM
CCN(Cc1ccccc1)C(=O)c1c(C)oc2ncn(C)c(=O)c12,x,x,x,x,n
CCC(C(=O)NCc1ccccc1OC)n1nc(C)n2c(cc3sccc32)c1=O (centres undefined),x,x,n,x,n
CC(=O)Nc1ccc(SCC(=O)c2cc(C)n(CC(F)(F)F)c2C)cc1,3.2µM,n,n,2.8µM,n
Cc1ccc(C(=O)/C=C2\NCC(C)NC2=O)cc1 (centres undefined),0.316µM,n,n,0.316µM,1.2µM
Cc1cc(Br)cc(C)c1NC(=O)c1cnc2ccccn2c1=O,x,x,n,x,n
CC(C)NC(=O)CCCN1C(=O)CCn2nc(-c3cccn3C)cc21,x,x,x,x,n
COc1ccc(CCC(=O)NCc2nc3cccnc3n2Cc2ccc(OC)cc2)cc1,x,x,x,x,n
c1ccc2c(c1)oc1c(N3CCN(Cc4ccc5c(c4)OCO5)CC3)ncnc12,n,n,n,n,17µM
O=C1CCCC(C(C(=O)OCc2ccccc2)C(=O)OCc2ccccc2)C1 (centres undefined),x,n,n,x,x
SMILES,NPC1 prom act,Luc counter,SMN2 splice enh,Rab9 promoter act,FLuc modulator
O=C(O)CSCC(=O)Nc1cc(C(F)(F)F)ccc1Cl,n,n,n,n,n
CN1CCC2(CCN3CCc4c(oc5ccccc45)C3C2)N(C)C1=O (centres undefined),n,n,n,n,x
Cc1cc(C(=O)OCC(=O)NCc2ccco2)c(C)n1-c1ccc(F)cc1,n,n,n,n,n
Cc1cccc(/C(N)=N/OC(=O)CCC2CCCCC2)c1,n,n,n,n,6µM
CN(C)c1ccc(/C=C(/NC(=O)c2ccccc2)C(=O)NCCCn2ccnc2)cc1,n,x,x,n,4.8µM
Cc1ccc(C(=O)N/N=C\c2sccc2C)cn1,u,n,u,u,17µM
CCC(=O)c1ccc(OCCSc2ncccn2)cc1,4µM,n,7.9µM,2µM,19µM
COc1cc(-c2cc(C(=O)Nc3ccncc3)c3ccccc3n2)cc(OC)c1OC,n,x,x,n,n
COc1ccc(OC)c(/C=C2\SC(N3CCCC(C)C3)=NC2=O)c1 (centres undefined),n,x,x,n,u
Cc1ccc(NC(=O)Cn2c(=O)n(Cc3nc(-c4ccccc4)no3)c(=O)c3cc4c(cc32)OCO4)cc1C,x,x,x,x,n
CC(=O)c1cnc2c(-c3ccccc3)c(-c3ccccc3)nn2c1C,n,x,x,n,n
CCOc1ccc(CCNC(=O)CCCc2nnc3n(CCCOC)c(=O)c4sccc4n23)cc1,x,x,x,x,n
O=C(CSc1ccc(-c2ccco2)nn1)NCc1ccc(F)cc1,n,n,n,n,n
Cc1cc(NC(=O)c2ccccc2F)cc(C)c1OCC(=O)N1CCOCC1,n,x,x,n,9.5µM
O=C(O)CCCC(=O)Nc1cccc(C(=O)Nc2ccccc2C(=O)O)c1,n,n,x,n,u
COc1cc(/C=N/NC(=O)c2cc(C34CC5CC(CC(C5)C3)C4)[nH]n2)ccc1O,n,n,n,n,13µM
Oc1cccc(/C=C/c2ccc3cccc(O)c3n2)c1,u,x,x,n,1.5µM
Cc1ccccc1NC(=O)c1ccc(-c2ccc(Cl)cc2Cl)o1,n,n,n,n,8.49µM
O=C(O)c1ccc2nc3c(nc2c1)-c1ccccc1C3=O,n,u,n,u,15µM
Cc1cccc(N2CCN(C(=O)c3cc4ccc5cccnc5c4[nH]3)CC2C)c1 (centres undefined),x,x,x,x,n
COc1ccccc1CNC(=O)c1ccc2nc(N3CCCCC3)sc2c1,x,x,n,x,u
Cc1ccc(NC(=O)c2cc(-c3cccc(O)c3)on2)cc1C,n,n,n,n,9.53µM
Cc1ccc(S(=O)(=O)c2nc(-c3cccc(Br)c3)oc2N2CCCCCC2)cc1,x,x,n,x,n
CN(C)/C=N/c1nc(-c2ccc3ccccc3c2)cs1,0.5µM,x,x,0.35µM,4.8µM
CCOC(=O)c1cccc(Nc2c3c(nc4ccccc24)CCC3)c1,x,x,n,x,n
SMILES,NPC1 prom act,Luc counter,SMN2 splice enh,Rab9 promoter act,FLuc modulator
O=C(N/N=C/c1cccnc1)c1sc2ccccc2c1Cl,n,x,x,n,19µM
O=C(O)[C@@H](O)[C@@H](O)[C@@H](O[C@H]1O[C@@H](CO)[C@@H](O)[C@@H](O)[C@@H]1O)[C@@H](O)CO,x,n,n,x,x
COc1ccc(C(=O)COC(=O)c2cccnc2SC)cc1,n,n,n,n,3.8µM
N#C/C(=C/c1cn(Cc2ccc(F)cc2)c2ccccc12)C(=O)Nc1cccc(Cl)c1,x,x,n,x,n
C/C(=N\NC(=O)c1ccc(O)cc1)c1ccc2c(c1)OCCO2,n,x,x,n,13.5µM
CCOC(=O)N1CCN(c2nc(-c3ccc(F)cc3)cs2)CC1,n,n,u,n,19µM
COc1ccc(N=Cc2c(O)ccc3ccccc23)cc1,n,n,x,n,13µM
C=CCn1c(C)cc(C(=O)CN2NS(=O)(=O)c3ccccc3C2=O)c1C,n,n,n,u,1.7µM
NC(=O)C1CCN(c2nc(-c3ccccc3Br)cs2)CC1,n,x,x,n,u
